Hits are enriched below; roughly 3.9% of the tested compounds scored in any of these assays.
PrPC surface inh: reduces human prion protein on the cell surface; P04156; cell surface PrPC, TR-FRET read-out; inhibition, % at 13.8 µM; actives 0.43% (n = 370,000); in the data active = inhibition above about 24%; note: 0% = median of the test wells and 100% = reference compound wells
GDH-TPI counter: inhibits GDH-TPI coupling enzymes, artifact for Mtb FBA screen; GDH-TPI coupled enzyme counterscreen, NADH absorbance; inhibition, % at 4.8 µM; AID 588335; actives 1.2% (n = 360,000); in the data active = inhibition above about 30%;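 note: 0% = DMSO wells and 100% = wells lacking the enzyme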
3CLpro inhibitor: SARS-CoV 3CLpro protease inhibition. P0C6X7. recombinant SARS-CoV 3CLpro, quenched FRET peptide cleavage. inhibition, % at 6 µM. actives 0.14% (n = 290,000). AID 1706; in the data active = inhibition above about 12%
Vc quorum ag: quorum light induction in luxS cqsA deficient V. cholerae | V. cholerae BH1578 lux reporter, luminescence, 6 h | activation, % at 18.7 µM | actives 0.16% (n = 350,000) | AID 588436; in the data active = activation mostly above about 9.7%, no sharp cut-off
Mtb FBA inh: inhibitors of M. tuberculosis fructose-bisphosphate aldolase. P9WQA3. purified M. tuberculosis FBA, fluorescence read-out. inhibition, % at 1 µM. actives 2.3% (n = 360,000); in the data active = inhibition above about 27%;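 note: 0% = vehicle and 100% = reference inhibitor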
PrPC TRFRET cf: confirmation of inhibitors of cell surface human prion protein. shares compounds with PrPC surface inh. cell surface PrPC level, TR-FRET. inhibition, % at 13.8 µM. actives 65% (n = 1,500). AID 743200; in the data active = inhibition above about 25%
LD9 tox: kills or reduces viability of LD9 cells in PrPc counter-screen; shares compounds with PrPC surface inh; LD9 cells cytotoxicity, luminescence viability; inhibition, % at 13.8 µM; actives 29% (n = 1,500); AID 743201; in the data active = inhibition above about 9.5%
An asterisk follows results filed as active; i = inactive; x = no result given.

SMILES	PrPC surface inh	GDH-TPI counter	3CLpro inhibitor	Vc quorum ag	Mtb FBA inh	PrPC TRFRET cf	LD9 tox
O=C(Nc1ccn(Cc2ccccc2F)n1)c1ccc(COc2ccccc2Cl)cc1	42*	12	7	-3	2	31*	1
CC[C@@H](C(=O)[C@@H](C)[C@@H](O)[C@H](C)CCc1ccc(C)c(O)c1C(=O)O)[C@H]1O[C@](CC)([C@H]2CC[C@](O)(CC)[C@H](C)O2)C[C@@H]1C	75*	-1	7	i	1	69*	44*
Cc1cnc(NC(=O)CN2CCN(c3ccccn3)CC2)s1	38*	14	-2	0	1	31*	11*
COC(=O)[C@]12C[C@H](CC(=O)N3CCOCC3)C(=O)N(Cc3ccco3)C1=C[C@H](C1CCCC1)O[C@@H]2C	3	x	x	x	x	x	x
O=C1N(c2ccccc2)C[C@@H]2C[C@@H](c3cc4ccccc4o3)N3CCC[C@@]123	40*	9	2	i	4	54*	25*
Cc1ncc(CO)c(/C=N/NC(=O)c2cc3c(s2)CCCC3)c1O	40*	3	1	0	6	23	15*
CCOC(=O)CSc1nc(C2CC2)nc2ccccc12	25*	18	-4	-7	4	43*	-3
CC1=NOC(=O)/C1=C\c1ccc(-c2cccc(Cl)c2)o1	x	8	-4	i	2	x	x
CC(C)(C)NC(=O)CN1CCN(C(=O)CCl)CC1	4	-3	-1	1	-1	x	x
CN(C)c1nc(-c2ccccn2)nnc1-c1ccccc1	27*	5	-2	0	2	36*	-1
COc1cccc(/C=N/Nc2nc(Nc3ccccc3)nc(-n3nc(C)cc3C)n2)c1O	5	-5	2	i	1	x	x
O=C(Nc1ccc2nc3n(c(=O)c2c1)CCCCC3)c1c(F)ccc([N+](=O)[O-])c1F	26*	2	6	0	2	28*	96*
N#CNC(=Nc1cccc(F)c1)SCc1ccccc1	31*	3	1	1	5	14	4
CCN(CC)C(=O)CC[C@@H]1CC[C@]2(CCCN(S(=O)(=O)c3ccccc3)C2)O1	1	x	x	x	x	x	x
Nc1nc2ccc(Cl)cc2[nH]1	-2	-6	x	i	0	x	x
O=C(CSCc1ccc(Cl)cc1)Nc1ccc(S(=O)(=O)N2CCOCC2)cc1	5	-10	3	i	-1	x	x
CCOC(=O)c1sc(Nc2nc3c(OC)cccc3s2)cc1C	40*	22	2	0	16	48*	-7
Cn1cc(Cl)c(-c2n[nH]c(=S)n2-c2ccccc2)n1	29*	-3	-1	0	1	45*	-3
O=C(O)CSc1ncnc2scc(-c3ccccc3)c12	48*	11	1	0	2	72*	-8
COc1ccccc1N1CC(C(=O)Nc2ccc(N3CCOCC3)cc2)CC1=O (centres undefined)	5	-2	x	i	2	x	x
CC[C@@]1(C(=O)OC)N[C@H](CN(C)S(=O)(=O)c2ccc(C(F)(F)F)cc2)[C@@H]2C(=O)N(C)C(=O)[C@@H]21	-4	-3	x	-1	0	x	x
COc1ccc(N2CCN(C(=O)c3oc4ccccc4c3C)CC2)cc1	-5	-5	4	1	-3	x	x
O=C(CNc1ccc2c(c1)OCO2)N/N=C\c1cn(Cc2ccc(F)cc2)c2ccccc12	x	x	1	x	x	x	x
CC(C)COC(=O)Nc1nnc(SCCOc2ccccc2)s1	3	3	5	3	-2	x	x
Cc1cc(NCCN2CCCCC2)n2c(nc3ccccc32)c1C#N	x	x	-2	x	x	x	x
SMILES	PrPC surface inh	GDH-TPI counter	3CLpro inhibitor	Vc quorum ag	Mtb FBA inh	PrPC TRFRET cf	LD9 tox
COc1ccc(-n2nnnc2CNC(=O)C2CC(=O)N(c3ccc(F)cc3)C2)cc1 (centres undefined)	31*	14	x	i	-1	3	-3
COc1ccc(CNC(=O)CN(C(=O)c2snc(C(N)=O)c2N)c2ccc(OC)c(OC)c2)cc1	-10	11	-3	-1	2	x	x
Cc1ccc(OCc2nnn(CC(=O)NS(=O)(=O)c3c(C)noc3C)c2-c2ccccc2)cc1	0	11	x	i	-3	x	x
O=C(Cc1c(F)cccc1Cl)Nc1ccccc1-c1ccccc1	-1	6	2	0	-1	x	x
OC(c1ccccc1)(c1ccccc1)C1CCN(CCCOc2ccc(OC(F)(F)F)cc2)CC1	1	x	x	x	x	x	x
S=c1nc(Cc2ccc(Cl)cc2)[nH]c2ccccc12	29*	12	4	0	-1	60*	-3
CONC(=O)c1ccc(-c2cccc3nccn23)cc1	-4	4	x	-1	3	x	x
CC(C)=C[C@H]1C[C@H](C)[C@H]2CC[C@H](C)c3c(O[C@@H]4OC[C@@H](O)[C@H](O)C4O)c(O)c(C)c1c32 (some centres undefined)	-4	5	x	-1	-2	x	x
COc1ccc2cc(C(=O)N(C)CC(=O)Nc3ccccc3Br)ccc2c1	31*	-3	x	-1	5	44*	-6
Cc1cccc(NC(=O)c2cc(S(=O)(=O)N3CCc4ccccc43)cn2C)c1C	44*	10	-3	i	-1	14	-7
C[C@H]1COc2cccc(F)c2S(=O)(=O)N1C	-6	x	x	x	x	x	x
OC(CN1C2=NCCN2c2ccccc21)c1ccc2c(c1)OCO2 (centres undefined)	53*	-1	-3	0	0	2	5
COc1ccc(NC(=O)Nc2ccc(Cc3ccncc3)cc2)c(OC)c1	26*	-1	-3	i	1	21	-6
COc1cccc(-c2cc3c(=O)n(-c4ccccc4)c(=S)[nH]c3s2)c1	31*	38*	2	6	4	67*	-1
O=C(N/N=C/c1ccc(O)cc1)c1ccc(COc2cc(Cl)ccc2Cl)o1	27*	35*	5	1	1	30*	-1
COc1ccc(CN(Cc2nc3ccccc3c(=O)[nH]2)C(=O)NC2CCCCC2)cc1	25*	0	-4	-1	-2	-1	-2
O=C(Nc1ccc2c(c1)OCO2)c1cc(C2CCCN(C(=O)CCc3ccccc3)C2)on1 (centres undefined)	38*	-4	x	0	0	25*	-1
Cc1onc(-c2ccccc2Cl)c1C(=O)NCc1ccc2c(c1)cc(C)n2C	66*	6	x	i	1	10	-3
CCN(CC)c1ncnc2ccc(Br)cc12	39*	5	-1	i	1	41*	-4

From PubChem BioAssay
